We go through 40 compounds from the supplement of paper PMC8047044.

Structures are written as SMILES. ± gives the standard deviation of the averaged measurements.

The test system of this experiment is Neuro-2a. The experiment in a line: neurite formation score, plate-normalized to DMSO control mean 5.04 (score (0-8 scale)); higher = more or longer neurites. The note with it: 0.1 µM. The procedure: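 Neuro-2a mouse neuroblastoma cells in PLL-coated 96-well plates were pre-treated for 1 h in DMEM(+) with each kinase inhibitor at 0.1 µM, then switched to serum-free DMEM(-) with inhibitor to induce neurite outgrowth and fixed about 2-3 h later. Three blinded observers scored neurite formation from 0 (no neurites) to 8 (long neurites on almost all cells).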
`COc1cc(CCc2cc(NC(=O)c3ccc(N4CC(C)NC(C)C4)cc3)n[nH]2)cc(OC)c1` (stereo not given) registered a neurite formation score of 4.21.

On to `CCCCCCCCCCCCCCCCCC(=O)OC[C@H](CO)OC(=O)CCCCCCCCCCCCCCCCC` [1,2-Distearoyl-sn-glycerol], for which the neurite formation score was 5.42.

Consider `CC(C)n1nc(-c2ccc3oc(N)nc3c2)c2c(N)ncnc21`, for which the neurite formation score was found to be 5.25.

`NC(=O)Nc1sc(-c2ccc(F)cc2)cc1C(N)=O`: the neurite formation score was found to be 4.58.

`COc1cc(C(=O)NC2CCN(C)CC2)c(F)cc1Nc1ncc2c(n1)N(C1CCCC1)CC(F)(F)C(=O)N2C` showed a neurite formation score of 5.08.

In turn, `CN1CCN(CCOc2cc(OC3CCOCC3)c3c(Nc4c(Cl)ccc5c4OCO5)ncnc3c2)CC1` [Saracatinib (AZD0530)] yielded a neurite formation score of 3.38.

The compound `NC(=S)N/N=C/c1ncccc1N` [Triapine] returned a neurite formation score of 3.75.

`FC(F)(F)c1ccc(CNc2ccc(Cc3c[nH]c4ncccc34)cn2)cc1` returned a neurite formation score of 5.08.

In turn, `C=CC(=O)Nc1cccc(Oc2nc(Nc3ccc(N4CCN(C)CC4)cc3OC)ncc2Cl)c1` yielded a neurite formation score of 4.04.

Regarding `CO[C@@H](C(=O)N1Cc2[nH]nc(NC(=O)c3ccc(N4CCN(C)CC4)cc3)c2C1)c1ccccc1`, the neurite formation score is 4.58.

In turn, `O=c1oc2c(O)c(O)cc3c(=O)oc4c(O)c(O)cc1c4c23` [Ellagic acid] came in with a neurite formation score of 4.42.

Turning to `Cc1cc(C(C)Nc2ccccc2)c2nc(N3CCOCC3)cc(=O)n2c1` (stereo not given), the neurite formation score was found to be 3.76.

Compound `Cn1cc(-c2ccc3nnc(Sc4ccc5ncccc5c4)n3n2)cn1` came in with a neurite formation score of 5.04.

The compound `CC(C)(C)c1cc(NC(=O)Nc2ccc(-c3cn4c(n3)sc3cc(OCCN5CCOCC5)ccc34)cc2)no1` [Quizartinib (AC220)] gave a neurite formation score of 5.21.

Consider `C=CC(=O)Nc1cccc(Nc2nc(Nc3ccc(NC4CN(CCF)C4)cc3OC)ncc2C(F)(F)F)c1`, for which the neurite formation score was found to be 4.08.

For `CNC(=O)c1cc(Oc2ccc(NC(=O)Nc3ccc(Cl)c(C(F)(F)F)c3)c(F)c2)ccn1` [Regorafenib monohydrate], the neurite formation score stood at 5.25.

`NC(=O)Nc1cc(-c2cccc(F)c2)sc1C(=O)N[C@H]1CCCNC1`: the neurite formation score was 4.21.

In turn, `Cc1[nH]c(/C=C2\C(=O)Nc3ccc(S(=O)(=O)N(C)c4cccc(Cl)c4)cc32)c(C)c1C(=O)N1CCN(C)CC1` came in with a neurite formation score of 5.04.

In the case of `NC1(Cc2ccc(Cl)cc2)CCN(c2ncnc3[nH]ccc23)CC1`, the neurite formation score worked out at 4.92.

`CCN(CC)CCNC(=O)c1c(C)[nH]c(/C=C2\C(=O)Nc3ccc(F)cc32)c1C` [Sunitinib] registered a neurite formation score of 5.58.

Consider `Oc1cccc(-c2nc(N3CCOCC3)c3oc4ncccc4c3n2)c1`, for which the neurite formation score amounted to 4.04.

Compound `C[C@@H](Oc1ccc2[nH]nc(/C=C/c3cnn(CCO)c3)c2c1)c1c(Cl)cncc1Cl` came in with a neurite formation score of 4.92.

The compound `CN(C[C@@H]1COCCO1)S(=O)(=O)Nc1ccc2ccc3ncc(-c4cnn(C)c4)cc3c(=O)c2c1` had a neurite formation score of 4.25.

`CC(C)(C)NS(=O)(=O)c1cncc(-c2cc(F)c3nc(N)nn3c2)c1` yielded a neurite formation score of 4.92.

With `NCC(=O)Nc1ccc(-n2nc(C(F)(F)F)cc2-c2ccc3c(ccc4ccccc43)c2)cc1`, the neurite formation score was determined as 5.04.

As to `O=C(Nc1nc2cccc(-c3ccc(CN4CCS(=O)(=O)CC4)cc3)n2n1)C1CC1`, the neurite formation score amounted to 5 ± 0.35.

`CCn1c2ccccc2c2cc(Nc3ccnc(NCCCN4CCOCC4)n3)ccc21`: the neurite formation score stood at 3.42.

`COc1cc(-c2cc(-c3cccc(O)c3)cnc2N)cc(OC)c1OC` returned a neurite formation score of 4.08.

Compound `O=C(Nc1cccc(Nc2ncc(Br)c(NCCc3cnc[nH]3)n2)c1)N1CCCC1` came in with a neurite formation score of 4.71.

For `O=C(NOCC1CC1)c1ccc(F)c(F)c1Nc1ccc(I)cc1Cl`, the neurite formation score worked out at 4.71.

For `CCN1CCN(Cc2ccc(Nc3ncc(F)c(-c4cc(F)c5nc(C)n(C(C)C)c5c4)n3)nc2)CC1`, the neurite formation score is 3.04.

Compound `O=c1sn(-c2cccc3ccccc23)c(=O)n1Cc1ccccc1` [Tideglusib] showed a neurite formation score of 5.08.

As to `COc1cc2ncnc(Nc3ccc(F)c(Cl)c3)c2cc1OCCCN1CCOCC1` [Gefitinib (ZD1839)], the neurite formation score came out at 4.88.

Turning to `Cc1cc(Nc2nc(N[C@@H](C)c3ncc(F)cn3)ncc2Cl)[nH]n1`, the neurite formation score stood at 3.09.

Take `OCCn1cc(-c2cnc3nnn(Cc4ccc5ncccc5c4)c3n2)cn1`: the neurite formation score came out at 3.25.

The compound `CN(C)c1ccc(-c2nc3ncc(Cl)c(N4CCN(CC(=O)Nc5nccs5)CC4)c3[nH]2)cc1` yielded a neurite formation score of 4.09.

`COc1cc2nccc(Oc3ccc(NC(=O)C4(C(=O)Nc5ccc(F)cc5)CC4)cc3)c2cc1OC` [Cabozantinib malate (XL184)] had a neurite formation score of 4.92.

In turn, `O=c1cc(N2CCOCC2)oc2c1ccc1ccccc12` showed a neurite formation score of 4.42.

In the case of `O=C(CCCCCCC(=O)Nc1ccc(I)cc1)NO` [4-iodo-SAHA], the neurite formation score amounted to 4.42.

`CCS(=O)(=O)Nc1ccc2[nH]c(O)c(C(=Nc3ccc(CN4CCCCC4)cc3)c3ccccc3)c2c1` [Hesperadin] registered a neurite formation score of 3.92.
